Many of the other results were omitted from the sample, so hits are more common in it than they were.
ERK EGF block – EGF-driven ERK pathway inhibition. AID 1454. HEK293-V1b, EGF-stimulated phospho-ERK AlphaScreen. hit rate 0.41% among 130,000. Potency, µM (titrated, usually from 11.5 µM), most hits filed as inhibitors; active means well fitted inhibition curve with a large enough effect; further: nearly all actives have a fitted effect of over 55% in size
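Compounds are titrated over HEK293-V1b cells kept overnight in 1% FBS. After 30 min at 37C, EGF (25 nM final) triggers ERK phosphorylation for 5 min, measured by AlphaScreen in lysates.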
Numbers stand for hits; - = inactive; ! = not confirmed by another sample.

SMILES | ERK EGF block
Cc1cccc2cc(/C=N/NC(=O)[C@H]3C[C@@H]3c3ccccc3)c(Cl)nc12 | -
Cc1cccc(NC(=O)c2ccc(NC(C)c3ccccc3)c([N+](=O)[O-])c2)n1 (stereo not given) | 14.1µM
N#CCCCSc1nnnn1-c1cc(C(F)(F)F)cc(C(F)(F)F)c1 | -
N=C(N)S/C=C\C(=O)O | -
Cc1cccc(Nc2c([N+](=O)[O-])c(=O)n(C)c3ccccc23)c1 | -
COC(=O)[C@H]1[C@@H]2C[C@H]3c4[nH]c5ccccc5c4CCN3C[C@@H]2CC[C@@H]1O | -
COC[C@H]1O[C@@H](c2c(OC)cc(OC)cc2OC)[C@H](OC)[C@@H](OC)[C@@H]1OC | -
CCCCC/C=C\C/C=C\C/C=C\CCCCCCC(=O)O[C@H](COCCCCCCCCCCCCCCCC)COP(=O)([O-])OCC[N+](C)(C)C | -
CN1/C(=C/C=C(C#N)C#N)C=Cc2ccccc21 | -
N[C@@H](CSS(=O)(=O)O)C(=O)O | -
COc1cc(/C=N/N=C(N)N)ccc1OCc1ccc(Cl)cc1 | -
CC1=NN(c2ccccc2)C(=O)/C1=C\c1cc(C)n(-c2ccccc2)c1C | -
CCCCC#Cc1nc(NC)c2ncn([C@@H]3O[C@@H](CO)[C@H](O)[C@H]3O)c2n1 | -
CCCCNc1nc(C)nc2c1nc(-c1ccccc1)n2CC(C)(C)CN(C)C | -
C[C@@H](C(=O)Nc1ccc2ccccc2c1)[C@@H]1C[C@@]1(C)[C@@H](NS(=O)(=O)c1ccc(-c2ccccc2)cc1)c1ccccc1 | -
COc1ccc(/C=N/NC(=O)c2cccnc2)cc1COc1ccc([N+](=O)[O-])cc1 | 22.4µM
CC[n+]1ccc(/C=C/c2ccc(N(C)C)cc2)c2ccccc21 | 14.1µM
COc1ccc(/C=N/NC(=O)c2cccnc2)cc1COc1ccc(NC(C)=O)cc1 | -
C[C@@H]1C[C@](C)(C(=O)c2ccc3ccccc3c2)C=C1c1ccc2ccccc2c1 | -
C=CC(C1=CC(=O)C(OC)=CC1=O)c1ccccc1 (stereo not given) | -
COC(=O)c1cc(C(=O)OCC(=O)N2c3ccccc3NC(=O)C2(C)C)cc([N+](=O)[O-])c1 | -
O=C(O)C1Cc2c([nH]c3ccccc23)C(c2coc3ccccc3c2=O)N1 (stereo not given) | -
Cc1c(Cl)cccc1NC(=S)N=Nc1c(O)n(CN2CCOCC2)c2ccccc12 | -
O=C(N/N=C/c1ccco1)c1ccccc1OCc1ccc(Br)cc1 | -
O=C(c1ccncc1)N1CCC2(CC1)CN(c1ccc(-c3ccccc3)cc1)C2 | -
SMILES | ERK EGF block
COc1cc2oc(=O)c3c4c(cc5ccc(c1CCN(C)C)c2c53)OCO4 | -
N#Cc1ccccc1-c1cncnc1NCc1cccnc1 | -
Cc1ccc(C(=O)OC[C@H]2O[C@H](Cl)C[C@@H]2OC(=O)c2ccc(C)cc2)cc1 | -
COC(=O)[C@H]1C[C@@H]1[C@H](NC(C)=O)c1ccccc1 | -
Cc1cc(N(C)C)ccc1N=Nc1ccc2ncccc2c1 | 20µM
CN1C(=CC=C2C=C(I)C(=O)C(I)=C2)C(C)(C)c2ccccc21 | 12.6µM
CCNC(=O)[C@H]1O[C@@H](n2cnc3c(N)nc(NCCc4ccc(CCC(=O)O)cc4)nc32)[C@H](O)[C@H]1O | -
Cc1ccc(Nc2ncnc3c2cnn3C)cc1 | -
c1ccc(-c2ccc(N3CC4(CCNCC4)C3)cc2)cc1 | 20µM
COC(=O)NC(CCc1ccccc1)C(C(=O)OC)C(=O)OC (stereo not given) | -
Cc1cc(C(C)(C)C)ccc1OCCCCN1CCCC1 | -
CCCCC[C@H](O)/C=C/[C@H]1OC(O)C[C@H](O)[C@@H]1C/C=C\CC(=O)O (stereo not given in full) | -
C=C(C)C(O)/C=C/c1ccc(Br)cc1 (stereo not given) | -
Cc1cccc2cc(/C=N/NC(=O)c3ccccc3O)c(Cl)nc12 | 20µM
CN1C=CC=C/C1=C1/SC(=S)N(Cc2ccccc2)C1=O | -
C=CCOc1ccc(/C=C2\SC(=S)N(C(C(=O)O)c3ccccc3)C2=O)cc1 (stereo not given) | -
CCC/C=C(\CCC)C(NS(=O)(=O)CC12CCC(CC1=O)C2(C)C)c1ccc(C(=O)OC)cc1 (stereo not given) | -
Cc1ccc2c(c1)C(=O)c1c(C(=O)O)cccc1-2 | -
N#C/C(=C\c1ccc(O)c(O)c1)C(=O)NCCCCc1ccccc1 | -
CN[C@H]1[C@@H](O[C@@H]2[C@H](O[C@@H]3[C@@H](O)[C@@H](O)[C@@H](N=C(N)N)[C@@H](O)[C@@H]3N=C(N)N)O[C@H](C)[C@@]2(O)C=O)O[C@@H](CO)[C@@H](O)[C@H]1O | -
CC1=C/C(=N\Nc2ccccc2[N+](=O)[O-])CC(C)(C)C1 | 13µM
COc1ccc(N2CCC(CNC(=O)Nc3ccc(C)c(C)c3)C2)cc1 (stereo not given) | -
CC(C)Oc1ccc(Nc2ncnc3ccccc23)cc1 | -
Nc1cc(C(=O)O)c(N)c2c1C(=O)c1ccccc1C2=O | 28.2µM
Cc1cccn2c1nc(=S)n2C(=O)c1ccco1 | -
SMILES | ERK EGF block
CCCCC/C=C\C/C=C\CCCCCCCC(=O)NCCCC(=O)O | -
COc1ccc2c(c1)O[C@@H](c1cccc(C(F)(F)F)c1)[C@H](OC(=O)N[C@H](C)C1CCCCC1)C2=O | -
Cn1cccc1C(=O)N1CCC2(CCCN(c3ccccn3)C2)CC1 | -
CC[C@H](C)[C@@H](NC(=O)O[C@@H]1C(=O)c2ccc(OC)cc2O[C@H]1c1cccc(C(F)(F)F)c1)C(=O)OC | -
Cc1ccc(NC(=S)NC2CCN(Cc3ccccc3)CC2)c(C)c1 | -
CN1/C(=C\C=C2/C(=O)Oc3ccccc3C2=O)C(C)(C)c2ccccc21 | -
CCCCCN=c1ccn(Cc2ccccc2)c2ccccc12 | -
Cc1ccccc1OCC(O)Cn1c(=N)n(Cc2ccccc2)c2ccccc21 (stereo not given) | 32µM
CCC1=C2CC[C@H]3C(=O)NC(=O)[C@H]3[C@H]2[C@@]2(C)C(=NCC(=O)OC)OC(=O)N2C1=O | -
CC1(C)CC[C@]2(C(=O)O)CC[C@@]3(C)C(=CCC4[C@@]5(C)CCC(O)[C@@](C)(CO)C5CC[C@@]43C)C2C1 (stereo not given in full) | -
CCCCC/C=C\C/C=C\C/C=C\CCCCC(=O)NCCCC(=O)O | -
Cc1cccc(C)c1Nc1oc(-c2ccccc2)nc1-c1ccccc1F | -
N=c1ccn2c(n1)OCC1C2O[C@@H](O)[C@H]1O (stereo not given in full) | -
COC(=O)[C@H](COC(C)(C)C)NC(=O)O[C@@H]1C(=O)c2cc(OC)ccc2O[C@H]1c1cccc(OC)c1 | -
O=C(O)COCCN1CCN([C@@H](c2ccccc2)c2ccc(Cl)cc2)CC1 | -
COc1ccccc1NC1=C(Cl)C(=O)N(c2ccccc2)C1=O | -
CCN(CC)c1ccc(/C=N/N2CCN(Cc3ccccc3)CC2)cc1 | 28.2µM
COc1ccccc1/C=C/C(=O)/C=C/c1ccccc1O | 35.5µM
COC(=O)[C@@]1(Cc2ccc(OC)cc2)[C@H]2c3cc(C(=O)N(C)C)n(Cc4ccc(C)c(F)c4F)c3C[C@H]2CN1C(=O)c1ccccc1 | -
Cc1nnc(C)c2c(C)n(-c3ccc4ncccc4c3)c(C)c12 | -
CN(C)c1ccnc2c[cH-]cc12.[Fe].c1ccc(-[c-]2[c-](-c3ccccc3)[c-](-c3ccccc3)[c-](-c3ccccc3)[c-]2-c2ccccc2)cc1 (stereo not given) | 3.16µM

Screening data (PubChem BioAssay)
